Experimental findings from PubChem BioAssay (Tox21) are described below.

The nature of assay [1]: qHTS assay to identify small molecule antagonists of the glucocorticoid receptor (GR) signaling pathway - cell viability counter screen (AID 720693). Further: nearly all actives have a fitted effect of over 55% in size. Further: potency means the concentration at half of the fitted maximal effect.
Assay [2] is described as follows: qHTS assay for identifying genotoxic compounds that show differential cytotoxicity against isogenic chicken DT40 cell lines with known DNA damage response pathways - wild type cell line (AID 743012). Further: nearly all actives have a fitted effect of over 60% in size. Further: potency means the concentration at half of the fitted maximal effect. The procedure, abridged: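 Quantitative HTS on parental DT40 cells: 40 h compound treatment at 37 C/5% CO2, with viability then determined by CellTiter-Glo luminescence. Values serve as the DNA repair-proficient reference for differential cytotoxicity.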

The nature of assay [3]: qHTS assay for identifying genotoxic compounds that show differential cytotoxicity against isogenic chicken DT40 cell lines with known DNA damage response pathways - Rev3 mutant cell line (AID 743014). Further: nearly all actives have a fitted effect of over 55% in size. Further: potency means the concentration at half of the fitted maximal effect.
Assay [4] in a line: qHTS assay for identifying genotoxic compounds that show differential cytotoxicity against isogenic chicken DT40 cell lines with known DNA damage response pathways - Rad54/Ku70 mutant cell line (AID 743015). Further: nearly all actives have a fitted effect of over 60% in size. Further: potency means the concentration at half of the fitted maximal effect.
A short description of assay [5]: qHTS assay to identify small molecule antagonists of the androgen receptor (AR) signaling pathway - cell viability counter screen (AID 743033; further: nearly all actives have a fitted effect of over 45% in size; further: potency means the concentration at half of the fitted maximal effect).
Assay [6] is described as follows: qHTS assay to identify small molecule antagonists of the androgen receptor (AR) signaling pathway using the MDA cell line - cell viability counter screen (AID 743041; further: nearly all actives have a fitted effect of over 45% in size; further: potency means the concentration at half of the fitted maximal effect). In outline:
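Viability counter screen run alongside the AR antagonist reporter: cells seeded 5 h before compound, R1881 added, 16 h incubation at 37C without CO2, fluorescent CellTiter-Fluor signal quantified.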

Assay [7] in a line: qHTS assay to identify small molecule antagonists of the thyroid receptor (TR) signaling pathway - cell viability counter screen (AID 743064). Further: nearly all actives have a fitted effect of over 50% in size. Further: potency means the concentration at half of the fitted maximal effect. The procedure, abridged: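 Compounds were tested on GH3.TRE-Luc cells in the presence of T3 at 1 nM final. Following 23.5 h at 37 °C, cell viability was quantified by CellTiter-Fluor.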
Assay [8] in a line: qHTS assay to identify small molecule antagonists of the thyroid receptor (TR) signaling pathway (AID 743065). Further: nearly all actives have a fitted effect of over 55% in size. Further: potency means the concentration at half of the fitted maximal effect. The procedure, abridged:
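GH3.TRE-Luc rat pituitary cells carrying two TR response elements driving luciferase were plated for 4 h, given compound plus 1 nM T3 (final), and incubated 23.5 h at 37 C. ONE-Glo luminescence measured reporter inhibition; CellTiter-Fluor fluorescence tracked cytotoxicity.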

The subject of assay [9] is thyroid hormone receptor (rat, GH3 cells). Nature of the assay: qHTS assay to identify small molecule agonists of the thyroid receptor (TR) signaling pathway (AID 743066; calls by dose curve).
Assay [10] can be described thus: qHTS assay to identify small molecule antagonists of the estrogen receptor alpha (ER-alpha) signaling pathway - cell viability counter screen (AID 743074; calls by dose curve;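 further: HEK293 cells carrying ER-alpha-UAS-bla reporter stimulated with 17beta-estradiol; nearly all actives have a fitted effect of over 45% in size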).
Assay [11] is described as follows: qHTS assay to identify small molecule antagonists of the estrogen receptor alpha (ER-alpha) signaling pathway using the BG1 cell line - cell viability counter screen (AID 743081).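 Further: compound given together with 17beta-estradiol as the ER stimulus; nearly all actives have a fitted effect of over 45% in size.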 Further: potency means the concentration at half of the fitted maximal effect.
The next assay concerns the target Aromatase (Homo sapiens) (UniProt P11511). The experiment in a line: qHTS assay to identify aromatase inhibitors (AID 743083). Further: nearly all actives have a fitted effect of over 55% in size. Further: potency means the concentration at half of the fitted maximal effect.
Assay [12] deals with Estrogen receptor (Homo sapiens) (UniProt P03372). Nature of the assay: qHTS assay to identify small molecule antagonists of the estrogen receptor alpha (ER-alpha) signaling pathway (AID 743069; active means well fitted curve in the direction sought with a large enough effect in the signal ratio in the repeat runs, not every such curve was filed as active; inconclusive means weak or mixed curves, or effect the other way; inactive means no such curve, though single readings can be large or run the other way; the % refers to the signal ratio; further: potency means the concentration at half of the fitted maximal effect). In outline:
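Estradiol-stimulated ER-alpha-UAS-bla HEK293 cells, 18 hr compound exposure at 37C. LiveBLAzer B/G substrate, 2 hr RT, fluorescence read.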

The target is the same in assay [13]. The experiment in a line: qHTS assay to identify small molecule agonists of the estrogen receptor alpha (ER-alpha) signaling pathway (AID 743075; calls by dose curve;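 further: HEK293 GripTite cells with ER-alpha and UAS-driven beta-lactamase reporter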; further: potency means the concentration at half of the fitted maximal effect).
Assay [14] has the same target. The experiment in a line: qHTS assay to identify small molecule agonists of the estrogen receptor alpha (ER-alpha) signaling pathway using the BG1 cell line (AID 743079). Further: nearly all actives have a fitted effect of over 20% in size. Further: potency means the concentration at half of the fitted maximal effect.
Assay [15] in a line: qHTS assay to identify small molecule antagonists of the estrogen receptor alpha (ER-alpha) signaling pathway using the BG1 cell line (AID 743080; calls by dose curve;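 further: BG1 cells stimulated with 17beta-estradiol alongside compound; nearly all actives have a fitted effect of over 25% in size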; further: potency means the concentration at half of the fitted maximal effect). To be noted: BG1Luc4E2 ERE-luciferase antagonist mode, luminescence; activity change, negative = inhibition: at 70.3 µM (top of the series). In outline: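 Luciferase inhibition measured with ONE-Glo after 30 min at RT in BG1Luc4E2 cells given test compounds and 17beta-estradiol for 21.5 h at 37 C; CellTiter-Fluor viability read in the same wells beforehand.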

Assay [16] deals with Androgen receptor (Homo sapiens) (UniProt P10275). Nature of the assay: qHTS assay to identify small molecule agonists of the androgen receptor (AR) signaling pathway using the MDA cell line (AID 743040; further: nearly all actives have a fitted effect of over 20% in size). In outline: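 Luminescence from ONE-Glo, read after 30 min at room temperature, reflects MMTV-driven luciferase in MDA-kb2 cells (AR- and GR-responsive). Treatment lasted 16 h at 37C, 0% CO2.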

Assay [17] has the same target. Nature of the assay: qHTS assay to identify small molecule antagonists of the androgen receptor (AR) signaling pathway using the MDA cell line (AID 743042; further: nearly all actives have a fitted effect of over 55% in size). The procedure, abridged: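 MDA-kb2 cells (human breast carcinoma, stably carrying an MMTV-luciferase reporter responsive to AR and GR) were plated at 3,000 cells/well and preincubated 5 hr at 37C, then given compound plus R1881 agonist for 16 h. ONE-Glo luminescence was read.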

Values joined by “and” are separate entries in the source; they are usually repeats but may differ in a detail not shown here. Equal values may be shown once. A structure can be active in one record and inactive in another. Active and inactive are the calls of the source. Unless noted, the call rests on the fitted dose curve; in most records, active means well fitted curve in the direction sought with a large enough effect in the repeat runs; inconclusive means weak or mixed curves; inactive means no such curve, though single readings can be large; an effect the other way counts as inactive or inconclusive.

Sequence of Androgen receptor (Homo sapiens) (P10275 whole entry, looked up): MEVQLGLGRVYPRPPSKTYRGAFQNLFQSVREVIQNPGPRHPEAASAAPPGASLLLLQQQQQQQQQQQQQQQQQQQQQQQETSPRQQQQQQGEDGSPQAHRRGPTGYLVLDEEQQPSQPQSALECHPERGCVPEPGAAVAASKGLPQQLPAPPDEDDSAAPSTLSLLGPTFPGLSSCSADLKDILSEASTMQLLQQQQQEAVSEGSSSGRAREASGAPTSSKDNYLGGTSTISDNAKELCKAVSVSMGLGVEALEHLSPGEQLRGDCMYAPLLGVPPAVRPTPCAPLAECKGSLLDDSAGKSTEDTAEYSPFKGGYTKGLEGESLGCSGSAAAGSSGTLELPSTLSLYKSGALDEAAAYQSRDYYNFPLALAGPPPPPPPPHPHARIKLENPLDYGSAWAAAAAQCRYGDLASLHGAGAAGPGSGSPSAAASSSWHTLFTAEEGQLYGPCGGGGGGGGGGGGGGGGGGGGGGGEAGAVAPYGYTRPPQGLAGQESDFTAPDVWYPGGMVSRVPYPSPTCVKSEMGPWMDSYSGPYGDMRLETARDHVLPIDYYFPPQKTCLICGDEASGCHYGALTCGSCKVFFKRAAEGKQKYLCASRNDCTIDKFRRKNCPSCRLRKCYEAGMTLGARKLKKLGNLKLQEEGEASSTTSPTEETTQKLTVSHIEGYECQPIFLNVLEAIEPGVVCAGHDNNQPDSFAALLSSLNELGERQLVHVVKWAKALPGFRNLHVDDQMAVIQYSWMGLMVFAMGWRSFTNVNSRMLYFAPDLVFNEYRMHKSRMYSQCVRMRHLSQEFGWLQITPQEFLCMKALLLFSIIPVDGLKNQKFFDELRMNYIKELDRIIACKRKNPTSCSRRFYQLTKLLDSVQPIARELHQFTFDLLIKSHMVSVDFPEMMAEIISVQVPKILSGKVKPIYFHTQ
Sequence of Aromatase (Homo sapiens) (P11511 whole entry, looked up): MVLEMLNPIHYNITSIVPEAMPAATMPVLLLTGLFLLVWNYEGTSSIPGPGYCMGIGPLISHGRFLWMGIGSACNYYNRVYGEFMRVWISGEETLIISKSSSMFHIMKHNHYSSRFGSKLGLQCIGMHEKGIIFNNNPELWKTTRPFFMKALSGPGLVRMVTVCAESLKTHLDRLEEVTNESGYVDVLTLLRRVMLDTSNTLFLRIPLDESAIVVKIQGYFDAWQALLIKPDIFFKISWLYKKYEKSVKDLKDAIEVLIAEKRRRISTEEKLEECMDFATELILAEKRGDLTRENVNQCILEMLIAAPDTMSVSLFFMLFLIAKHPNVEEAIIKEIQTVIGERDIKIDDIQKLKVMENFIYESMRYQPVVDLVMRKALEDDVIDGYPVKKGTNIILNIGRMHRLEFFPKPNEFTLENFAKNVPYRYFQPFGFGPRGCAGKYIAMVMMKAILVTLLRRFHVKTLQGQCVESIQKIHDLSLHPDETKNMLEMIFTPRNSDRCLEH
Sequence of Estrogen receptor (Homo sapiens) (P03372 whole entry, looked up): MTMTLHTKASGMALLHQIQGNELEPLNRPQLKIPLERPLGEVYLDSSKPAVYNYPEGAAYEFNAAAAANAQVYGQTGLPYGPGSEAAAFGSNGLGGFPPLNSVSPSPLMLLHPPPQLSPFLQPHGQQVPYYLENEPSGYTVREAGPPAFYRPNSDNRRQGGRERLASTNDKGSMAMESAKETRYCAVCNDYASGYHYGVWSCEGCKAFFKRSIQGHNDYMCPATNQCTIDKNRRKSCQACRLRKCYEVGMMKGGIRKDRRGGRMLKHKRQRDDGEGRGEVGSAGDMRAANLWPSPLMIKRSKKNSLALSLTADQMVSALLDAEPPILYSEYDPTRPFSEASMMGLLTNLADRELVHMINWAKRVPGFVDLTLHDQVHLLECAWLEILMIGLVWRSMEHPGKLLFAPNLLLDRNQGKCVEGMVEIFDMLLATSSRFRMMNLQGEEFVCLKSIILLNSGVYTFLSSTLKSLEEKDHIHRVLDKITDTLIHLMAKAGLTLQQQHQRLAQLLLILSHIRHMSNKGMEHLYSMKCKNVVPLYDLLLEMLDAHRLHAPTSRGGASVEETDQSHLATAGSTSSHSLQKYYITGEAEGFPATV

For `F[B-](F)(F)F`, the Potency entry in [1], in [2], in assay [3], in assay [4], in assay [5] and in assay [6] was “inactive” each time. Further, the Potency entry (in [7]; in [8]; in assay [9]; in [10]; in [11]; with Aromatase (Homo sapiens)) was “inactive” in each case.

Consider `CC1(C)O[C@@H]2C[C@H]3[C@@H]4CCC5=CC(=O)C=C[C@]5(C)[C@@]4(F)[C@@H](O)C[C@]3(C)[C@]2(C(=O)CO)O1`, for which the Potency entry in assay [1], in assay [2], in assay [3], in assay [4], in assay [5] and in [6] was “inactive” in each case. Also, the Potency result (in assay [7]; in [8]; in assay [9]; in [10]; in [11]; with Aromatase (Homo sapiens)) was “inactive” throughout.

For `CCCCNC(=O)NS(=O)(=O)c1ccc(C)cc1`, the Potency entry in assay [1], in [2], in assay [3], in assay [4], in assay [5] and in assay [6] was “inactive” throughout. The Potency result (in assay [7]; in assay [8]; in assay [9]; in assay [10]; in assay [11]; in the assay with Aromatase (Homo sapiens)) was “inactive” each time.

As for `CC(=O)C(=O)O`, the Potency entry in assay [1], in assay [2], in assay [3], in [4], in [5] and in assay [6] was “inactive” each time. Moreover, the Potency result (in assay [7]; in [10]; in [11]; in the assay with Aromatase (Homo sapiens)) was “inactive” throughout.

In the case of `Cc1c(C(=O)O)c(O)cc2c1C(=O)c1c(O)c([C@@H]3O[C@H](CO)[C@@H](O)[C@H](O)[C@H]3O)c(O)c(O)c1C2=O`, the Potency entry in assay [1], in assay [2], in assay [5], in [9], in assay [12] and in assay [10] was “inactive” throughout. For the same compound, the Potency result in assay [13] and in assay [14] was “inactive” throughout. The Potency result in assay [3] is “inactive and 59.6 µM (active) and 54.5 µM (active)”; in assay [4], 53.1 µM (active) and 48.6 µM (active); in [6], 59.6 µM (active) and 27.3 µM (active); in assay [7] it was 13.3 µM (active) and 59.6 µM (active) and 61.1 µM (active); in [11], 18.8 µM (active) and 29.9 µM (active) and 27.3 µM (active).

Take `C/C=C/C=C/C(=O)O`: the Potency entry in assay [1], in assay [3], in assay [5], in assay [6], in assay [7] and in [8] was “inactive” each time. Also, the Potency entry (in assay [9]; in [10]; in assay [11]; in the assay with Aromatase (Homo sapiens)) was “inactive” in each case. In addition, the Potency entry is “inactive and 61.1 µM (active)” in assay [2]; “inactive and 61.1 µM (active)” in assay [4].

As for `COc1ccc(OC(F)(F)F)cc1CN[C@H]1CCCN[C@H]1c1ccccc1`, the Potency result in assay [1], in assay [12], in [13] and in assay [11] was “inactive” each time. Also, the Potency was 15.4 µM (active) in [2]; 30.6 µM (active) in assay [3]; 27.3 µM (active) in assay [4]; 49 µM (active) in [5]; 24.3 µM (active) in assay [7]; 24.3 µM (active) in assay [8].

In the case of `Cc1cc(=O)oc2cc(O)ccc12`, the Potency result in assay [1], in assay [2], in assay [3], in assay [4], in [5] and in [6] was “inactive” in each case. In addition, the Potency result in assay [9], in assay [12], in assay [10], in assay [13], in [14] and in assay [15] was “inactive” throughout. Also, the Potency result (in [11]; with Aromatase (Homo sapiens)) was “inactive” each time.

`CCCCC(CC)C(=O)O` (stereo unspecified): the Potency entry in [1], in [5], in assay [6], in assay [7], in assay [8] and in assay [9] was “inactive” in each case. For the same compound, the Potency result (in assay [10]; in assay [11]; in the assay with Aromatase (Homo sapiens)) was “inactive” in each case.

`NC(=O)n1c(O)c(C(=O)c2cccs2)c2cc(Cl)ccc21`: the Potency entry in assay [1], in assay [5], in assay [6], in assay [10] and in assay [13] was “inactive” in each case. Besides, the Potency is 29.8 µM (active) in assay [8], 21.3 µM [inconclusive] (active) in assay [12] and 29.8 µM (active) in [15].

Take `CC(C)c1c(C(=O)Nc2ccccc2)c(-c2ccccc2)c(-c2ccc(F)cc2)n1CC[C@@H](O)C[C@@H](O)CC(=O)O`: the Potency entry in [1], in assay [5], in [6], in assay [9], in assay [10] and in [11] was “inactive” in each case. In addition, in assay [7], the Potency entry is “inactive and 57.1 µM (active)”.

As for `NC(=O)c1cccnc1`, the Potency entry in assay [1], in [2], in assay [3], in [4], in [5] and in assay [6] was “inactive” throughout. Moreover, the Potency result in assay [12], in [10], in [13], in [14], in [15] and in assay [11] was “inactive” throughout. For the same compound, the Potency entry with Aromatase (Homo sapiens) was “inactive”.

`COc1cccc(O)c1O`: the Potency result in assay [1], in assay [6], in [7], in assay [9], in assay [10] and in assay [14] was “inactive” in each case. The Potency entry in assay [15] is “inactive”. For the same compound, the Potency is 25.3 µM (active) in assay [3], 50.7 µM [activator] (active) in [13] and 35.7 µM (active) with Aromatase (Homo sapiens). In addition, the result in assay [16] was inactive.

On to `CN1[C@@H]2CC(OC(=O)[C@H](CO)c3ccccc3)C[C@H]1[C@@H]1O[C@@H]12` (stereo partly specified), for which the Potency result in assay [1], in [5], in [6], in [7], in assay [9] and in [12] was “inactive” each time. The Potency entry in [10], in assay [13], in assay [15] and in [11] was “inactive” each time. For the same compound, the Potency result in assay [14] is “inactive and 23.7 µM (active) and 48.6 µM (active)”.

In the case of `CCN(Cc1c(F)cccc1Cl)c1c([N+](=O)[O-])cc(C(F)(F)F)cc1[N+](=O)[O-]`, the Potency in [2] is 30.6 µM (active); in [3], 27.3 µM (active); in [4], 24.3 µM (active); in assay [14], 21.7 µM (active); in the assay with Aromatase (Homo sapiens), 27.3 µM (active). Moreover, the Potency entry in assay [6], in [7], in assay [9], in [10], in [13] and in assay [15] was “inactive” in each case. Besides, the Potency result in assay [11] was “inactive”.

With `O=C(Nc1ncc([N+](=O)[O-])s1)c1cccs1`, the Potency is 9.52 µM (active) in assay [1]; 23.7 µM (active) in assay [2]; 29.8 µM (active) in assay [3]; 26.6 µM (active) in [4]; 21.1 µM (active) in assay [8]. In assay [16], the compound was called inactive. Also, the Potency entry (in assay [17]; in assay [9]; in assay [12]; in [13]; with Aromatase (Homo sapiens)) was “inactive” in each case.

As for `CC1(C)S[C@@H]2[C@H](NC(=O)[C@H](N)c3ccccc3)C(=O)N2[C@H]1C(=O)O`, the Potency entry in assay [1], in assay [2], in assay [3], in assay [4], in [5] and in assay [6] was “inactive” throughout. For the same compound, the Potency result (in assay [10]; in assay [11]; in the assay with Aromatase (Homo sapiens)) was “inactive” throughout.
